{"source": "PubChem BioAssay (Tox21)", "note": "Results filed as inconclusive are left out. Calls of active or inactive are those of the source. The call rests on the fitted dose curve; in most records, active means well fitted activation curve with a large enough effect in the repeat runs; inconclusive means weak or mixed curves; inactive means flat fitted curve, though single readings scatter. On the % scale 0 is the no-effect control and ±100 the full control effect."}
{"assay": "A CellTox Green Cytotoxicity Assay to monitor cytotoxicity in HEK293 cells - 40 hour (AID 1224871); further: nearly all actives have a fitted effect of over 45% in size", "conditions": "CellTox Green fluorescence; series mostly up to 76.8 µM; cytotoxicity increase: at the top concentration", "source_text": "National Center for Advancing Translational Sciences [NCATS]\nNIH Chemical Genomics Center [NCGC]\nU.S. Environmental Protection Agency [EPA]\nNational Institutes of Environmental Health Sciences [NIEHS]\nNational Toxicology Program [NTP]\nCell-based models are critical for drug discovery. Determining the natural cytotoxic effects resulting from test compounds is an essential research activity. A CellTox Green Cytotoxicity Assay to monitor cytotoxicity in real time of continues cell culture during 40 hours of the compound treatment was used to screen Tox21 10K library compounds in Hek293 cells. CellTox Green Cytotoxicity Assay is a nonlytic, homogeneous, biofluorescent method to measure cytotoxicity in cell culture after experimental manipulation. The assay system uses a proprietary asymmetric cyanine dye that is excluded from viable cells but preferentially stains the dead cell's DNA. […] Viable cells produce no appreciable increases in fluorescence. Therefore, the fluorescence signal produced by the binding interaction with dead cell DNA is proportional to cytotoxicity.\nThe mixture of Hek293 cell suspension and reagents were dispensed at 600cells/6 ul/well in 1536-well tissue culture treated black solid bottom plates using a Multidrop dispenser. After the assay plates were incubated at a 37 C/5% CO2 incubator for 5 hours, 23 nL of compounds dissolved in DMSO, positive and negative controls was transferred to the assay plate by a pintool work station. The plates were incubated at 37 C for 40 hours. The fluorescence intensity were measured at 0h, 8h, 16h, 24h, 32h and 40h time points using ViewLux plate reader during compound treatment."}
{"compound": "Cc1cc(O)c2c(c1)C(=O)c1cccc(O)c1C2=O", "cytotoxicity increase": "-5.19% [at 35.3 µM] (inactive)"}
{"compound": "COc1cccc2sc(N)nc12", "cytotoxicity increase": "-8.12% (inactive)"}
{"compound": "NCCc1ccn[nH]1", "cytotoxicity increase": "-3.27% [at 35.3 µM] (inactive)"}
{"compound": "CCOC(=O)C(C)(C)C", "cytotoxicity increase": "1.59% (inactive)"}
{"compound": "COCCOCCOCCOC", "cytotoxicity increase": "-15.3% (inactive)"}
{"compound": "CCN(Cc1cccc(S(=O)(=O)O)c1)c1ccccc1", "cytotoxicity increase": "-22.6% (inactive)"}
{"compound": "CCCCCCCCCCCCOC(C)=O", "cytotoxicity increase": "-1.33% (inactive)"}
{"compound": "CCCCC(CC)C(=O)OC(C)C", "note": "(stereo not given)", "cytotoxicity increase": "13.9% (inactive)"}
{"compound": "Nc1c(NC/C=C\\COc2cc(CN3CCCCC3)ccn2)c(=O)c1=O", "cytotoxicity increase": "6.78% [at 15.8 µM] (inactive)"}
{"compound": "CCC1COC(=O)O1", "note": "(stereo not given)", "cytotoxicity increase": "-3.2% (inactive)"}
{"compound": "CCCOCCOCCOCCO", "cytotoxicity increase": "-13% (inactive)"}
{"compound": "CC(=O)OC(C)(C)Cc1ccccc1", "cytotoxicity increase": "1.81% (inactive)"}
{"compound": "CCCCC(CC)COC(=O)c1ccccc1", "note": "(stereo not given)", "cytotoxicity increase": "-11.8% (inactive)"}
{"compound": "NC(=O)C1(N2CCCCC2)CCN(CCCC(=O)c2ccc(F)cc2)CC1", "cytotoxicity increase": "-13.9% [at 35.3 µM] (inactive)"}
{"compound": "CCC(C)(CCC(C)C)C(=O)[O-].CCC(C)(CCC(C)C)C(=O)[O-].[Zn+2]", "note": "(stereo not given)", "cytotoxicity increase": "1.93% (inactive)"}
{"compound": "CCCCC[Si](OCC)(OCC)OCC", "cytotoxicity increase": "-22.7% (inactive)"}
{"compound": "Nc1ccnc(=O)[nH]1", "cytotoxicity increase": "9.95% (inactive)"}
{"compound": "CCCCCN(CCCOC)C(=O)C(CCC(=O)O)NC(=O)c1ccc(Cl)c(Cl)c1", "note": "(stereo not given)", "cytotoxicity increase": "-9.26% [at 35.3 µM] (inactive)"}
{"compound": "O=c1[nH]c(=O)c2[nH]c(=O)[nH]c2[nH]1", "cytotoxicity increase": "-13.3% [at 6.97 µM] (inactive)"}
{"compound": "CC(=O)OCC(=O)[C@@]1(O)[C@H](OC(C)=O)C[C@H]2[C@@H]3CCC4=CC(=O)C=C[C@]4(C)[C@@]3(F)[C@@H](O)C[C@@]21C", "cytotoxicity increase": "0.0883% [at 35.3 µM] (inactive)"}
{"compound": "CCCCC(=O)N(C)C", "cytotoxicity increase": "-7.59% (inactive)"}
{"compound": "Nc1ccc(S(=O)(=O)Nc2ccccn2)cc1", "cytotoxicity increase": "0.054% [at 35.3 µM] (inactive)"}
{"compound": "FC(F)(F)c1ccc(Cl)cc1Cl", "cytotoxicity increase": "-2.43% (inactive)"}
{"compound": "Nc1ccc(S(=O)(=O)NC(=O)c2ccccc2)cc1", "cytotoxicity increase": "-3.09% [at 35.3 µM] (inactive)"}
{"compound": "COc1ccc(NS(=O)(=O)c2ccc(N)cc2)nn1", "cytotoxicity increase": "-3.87% [at 35.3 µM] (inactive)"}
{"compound": "O=C(O)/C=C/c1ccccc1", "cytotoxicity increase": "-15.6% (inactive)"}
{"compound": "CCNC(=O)/C=C/c1cccc(Br)c1", "cytotoxicity increase": "-3.03% [at 35.3 µM] (inactive)"}
{"compound": "COC(/C=C(\\C)CCC=C(C)C)OC", "cytotoxicity increase": "-3.73% (inactive)"}
{"compound": "NC(=O)NC(=O)Cc1ccccc1", "cytotoxicity increase": "-9.57% [at 35.3 µM] (inactive)"}
{"compound": "CCCC(C)CC", "note": "(stereo not given)", "cytotoxicity increase": "-2.25% (inactive)"}
{"compound": "COc1cc2c3cc1Oc1cc(ccc1O)C[C@@H]1c4c(cc(OC)c(O)c4Oc4ccc(cc4)C[C@@H]3N(C)CC2)CC[N+]1(C)C", "cytotoxicity increase": "-11.1% [at 35.3 µM] (inactive)"}
{"compound": "C=CC(C)(O)CC/C=C(\\C)CC", "note": "(stereo not given)", "cytotoxicity increase": "-10.4% (inactive)"}
{"compound": "COc1cc(C=O)ccc1OC(=O)C(C)C", "cytotoxicity increase": "-8.37% (inactive)"}
{"compound": "O=P(O)(O)OCC(O)CO", "note": "(stereo not given)", "cytotoxicity increase": "-0.269% [at 35.3 µM] (inactive)"}
{"compound": "COc1cc2c(Nc3ccc(Br)cc3F)ncnc2cc1OCC1CCN(C)CC1", "cytotoxicity increase": "10.9% [at 35.3 µM] (inactive)"}
{"compound": "CN[C@@H]1[C@@H](O)[C@@H](O[C@@H]2[C@H](O)[C@H](O[C@H]3OC(CN)=CC[C@H]3N)[C@@H](N)C[C@H]2N)OCC1(C)O", "note": "(stereo not given in full)", "cytotoxicity increase": "1.44% [at 35.3 µM] (inactive)"}
{"compound": "CC(=O)N(CC(O)CO)c1c(I)c(C(=O)NCC(O)CO)c(I)c(C(=O)NCC(O)CO)c1I", "note": "(stereo not given)", "cytotoxicity increase": "-10.7% [at 35.3 µM] (inactive)"}
{"compound": "CCCCCC(=O)OCC", "cytotoxicity increase": "-0.353% (inactive)"}
{"compound": "NS(=O)(=O)c1cc2c(cc1Cl)NC(C(Cl)Cl)NS2(=O)=O", "note": "(stereo not given)", "cytotoxicity increase": "1.85% [at 35.3 µM] (inactive)"}
{"compound": "CCCCCCCC/C=C\\CCCCCCCC(=O)OC[C@@H](O)[C@H]1OC[C@H](O)[C@H]1O", "cytotoxicity increase": "-19.3% (inactive)"}
